According to PubChem BioAssay AID651815 (National Center for Advancing Translational Sciences (NCATS), 2012):
About 1,100 (52%) of roughly 2,100 compounds were called active. Another 29% or so got no clear call; they are omitted. The set was probably picked from earlier hits. This is one part of the list. Unmarked numbers belong to inactive results. Calls follow the shape of the dose curve; as a rule, active = well fitted inhibition curve with a large enough effect; inconclusive = small, poorly fitted or top-dose-only effect; inactive = no such curve, though single readings can be large or run the other way.

Biological target: DNA dC->dU-editing enzyme APOBEC-3F (Homo sapiens) (UniProt Q8IUX4)
Sequence (Q8IUX4 whole entry, looked up): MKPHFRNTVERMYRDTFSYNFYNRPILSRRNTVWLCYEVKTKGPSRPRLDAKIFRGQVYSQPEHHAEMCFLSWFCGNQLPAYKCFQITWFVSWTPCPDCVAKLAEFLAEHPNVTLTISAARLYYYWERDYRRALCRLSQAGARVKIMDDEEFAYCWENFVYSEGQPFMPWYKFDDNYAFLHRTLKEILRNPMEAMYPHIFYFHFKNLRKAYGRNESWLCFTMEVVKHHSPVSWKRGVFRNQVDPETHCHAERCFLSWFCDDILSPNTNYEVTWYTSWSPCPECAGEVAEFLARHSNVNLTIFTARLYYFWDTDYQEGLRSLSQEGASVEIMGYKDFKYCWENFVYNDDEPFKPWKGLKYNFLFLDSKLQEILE
Assay: qHTS for inhibitors of Vif-A3F interactions: Cherry picks counterscreen; also: nearly all actives have a fitted effect of over 65% in size
Conditions: HeLa A3F-eYFP/Vif cells, eYFP fluorescence, 24 h; series mostly up to 46.1 µM; activity, negative = inhibitor: at the top concentration
In short: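 Rescue of Vif-driven A3F-eYFP degradation read as cellular eYFP fluorescence after 24 h compound exposure (several concentrations) in stable HeLa cells; MG132 (2 mM stock) as positive control.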
% is scaled to controls: 0 for no effect and ±100 for the full control effect; potency is read from the fitted curve at half-maximal effect.

Question: `CCOC(=O)c1c(C)sc(-c2c(-c3ccccc3)[nH]c3[nH]c(=O)[nH]c(=O)c23)c1O` was tested. Which Potency did it give?
Answer: Its Potency is 23.1 µM (active).

Question: `COCCCN(C(C)=O)c1nc(-c2ccc(OC)cc2)cs1` was tested. Which Potency did it give?
Answer: Its Potency is 17.7 µM (active).

Question: With `CN(C)c1ccc(/C=C/c2cc(/C=C/c3ccc(N(C)C)cc3)c3ccccc3n2)cc1` as the molecule, how does the Potency read?
Answer: The Potency was 5.17 µM (active).

Question: Which Potency does the source give for `N#Cc1c(C(F)(F)F)cc(-c2cccs2)nc1SCC(=O)Nc1ccc(Cl)cc1` here?
Answer: Its Potency is 7.31 µM (active).

Question: Which Potency does the source give for `Cn1c(=O)c2cc(NC(=O)Cc3cccc4ccccc34)ccc2n1-c1ccccc1` here?
Answer: Its Potency is 7.04 µM (active).

Question: For `S=C(NC1CCCCC1)N(CCc1ccccc1)CCc1ccccc1`, which “activity, negative = inhibitor” value is on record?
Answer: Its value is 0.222%.

Question: For `O=C(c1ccccc1)c1c2c(cc3sc4ccccc4[n+]13)-c1cccc3cccc-2c13`, which Potency is on record?
Answer: Its Potency is 17.7 µM (active).

Question: `CC(=O)Nc1ccc(S(=O)(=O)N2CCSc3ccccc32)cc1` was tested. Which Potency did it give?
Answer: The Potency was 2.5 µM (active).

Question: How did the Potency turn out when `CCOc1ccccc1C1CC(=O)NC2=C1C(=O)CCC2` (stereo unspecified) was run?
Answer: The Potency was 12.5 µM (active).

Question: For `O=c1[nH]c2ccccc2nc1/C=C(\O)c1cccs1`, which Potency is on record?
Answer: The Potency was 16.4 µM (active).

Question: Which Potency does the source give for `CN(C)c1ccc(/C=C/c2ccnc3ccccc23)cc1C=O` here?
Answer: Its Potency is 6.51 µM (active).

Question: How did the Potency turn out when `O=C(Nc1cc(Cl)ccc1-n1cncn1)c1ccc([N+](=O)[O-])s1` was run?
Answer: Its Potency is 14 µM (active).

Question: `COc1ccccc1-c1cc(-c2ccccc2)nc(SC(C(N)=O)c2ccccc2)c1C#N` (stereo unspecified) was tested. Which Potency did it give?
Answer: The Potency was 17.7 µM (active).

Question: How did the Potency turn out when `Fc1ccc(CNc2nc3ccc(Cl)cc3n3nnnc23)cc1` was run?
Answer: The Potency was 6.51 µM (active).

Question: For `O=C(c1cc(-c2ccncc2)nc2ccccc12)N1CCN(c2ccccn2)CC1`, which Potency is on record?
Answer: Its Potency is 6.27 µM (active).

Question: How did the “activity, negative = inhibitor” value turn out when `C/C(=N/Nc1ccc([N+](=O)[O-])cc1)c1c[nH]c2ccccc12` was run?
Answer: The value was -110%.

Question: How did the Potency turn out when `CC(CC(=O)Nc1ccc2c(c1)c(=O)n(C)n2-c1ccccc1F)c1ccccc1` (stereo unspecified) was run?
Answer: Its Potency is 12.5 µM (active).

Question: Which Potency does the source give for `CCCOc1ccccc1C1CC(=O)NC2=C1C(=O)CCC2` (stereo unspecified) here?
Answer: Its Potency is 7.04 µM (active).

Question: Which Potency does the source give for `NC(=O)C1CCN(c2nc3ccccc3nc2NS(=O)(=O)c2ccc(Br)cc2)CC1` here?
Answer: The Potency was 16.4 µM (active).

Question: For `COc1ccccc1CCC(=O)Nc1ccc2c(c1)c(=O)n(C)n2Cc1ccc(F)cc1`, which Potency is on record?
Answer: Its Potency is 15.8 µM (active).

Question: How did the Potency turn out when `Cc1cc(/C=C/c2ccnc3ccccc23)ccc1N(C)C` was run?
Answer: The Potency was 10.3 µM (active).

Question: `O=C1C=C(Nc2ccc(Cl)cc2Cl)CC(c2ccco2)C1` (stereo unspecified) was tested. Which Potency did it give?
Answer: Its Potency is 4.98 µM (active).

Question: How did the Potency turn out when `COc1cccc(N2CCN(Cc3nc4scc(-c5ccccc5)c4c(=O)[nH]3)CC2)c1` was run?
Answer: The Potency was 9.94 µM (active).

Question: How did the “activity, negative = inhibitor” value turn out when `COc1cc(NC(=O)c2ccco2)c(C(=O)OCC(=O)c2c[nH]c3ccccc23)cc1OC` was run?
Answer: The value was -10.7% [at 36.9 µM].

Question: Which Potency does the source give for `Cc1nonc1NC(=O)CSc1nc2c(C)cccc2cc1C#N` here?
Answer: Its Potency is 16.4 µM (active).

Question: Which Potency does the source give for `Cc1c(C(=O)OC2CCCCC2)[nH]c2c1C(=O)CC(c1ccccc1Cl)C2` (stereo unspecified) here?
Answer: Its Potency is 2.06 µM (active).

Question: How did the “activity, negative = inhibitor” value turn out when `CCN(CC)c1ccc2cc(-c3nc4sc5c(c4c(=O)[nH]3)CCC(C(C)(C)C)C5)c(=O)oc2c1` (stereo unspecified) was run?
Answer: Its value is 27.6%.

Question: How did the “activity, negative = inhibitor” value turn out when `Cc1ccccc1NCC(=O)N=Nc1c(O)[nH]c2ccc([N+](=O)[O-])cc12` was run?
Answer: Its value is -10% [at 36.9 µM].

Question: With `COc1ccc(/C=C/C=C2\NC(=S)NC2=O)cc1` as the molecule, how does the “activity, negative = inhibitor” value read?
Answer: Its value is -18%.

Question: With `Cc1ccc(/C=N/NC(=O)c2nc3nc(C)cc(C)n3n2)cc1` as the molecule, how does the “activity, negative = inhibitor” value read?
Answer: The value was 7.3%.

Question: `O=C(O)c1ccccc1N/N=C/c1c(Sc2nnnn2-c2ccccc2)nc2ccccn2c1=O` was tested. Which “activity, negative = inhibitor” value did it give?
Answer: Its value is 31.2% [at 36.9 µM].

Question: Which “activity, negative = inhibitor” value does the source give for `CCOC(=O)c1c(CC(C)C)csc1/N=C/C1C(=O)CCCC1=O` here?
Answer: The value was -3.7%.

Question: How did the Potency turn out when `CCOC(=O)CCc1ccc(NC(=O)/C=C/c2ccc([N+](=O)[O-])o2)cc1` was run?
Answer: The Potency was 20.6 µM (active).

Question: Which Potency does the source give for `COc1ccc(S(=O)(=O)N2N=C(C)Oc3ccccc3C2=O)cc1` here?
Answer: The Potency was 3.14 µM (active).

Question: With `CC(=O)Nc1ccc(-c2ccnc3c2CC(C(=O)Nc2cccc(N(C)C)c2)O3)cc1` (stereo unspecified) as the molecule, how does the Potency read?
Answer: The Potency was 12.5 µM (active).

Question: Which Potency does the source give for `CC(=O)Nc1ccc(S(=O)(=O)Nc2nc3ccccc3nc2Sc2nncn2C)cc1` here?
Answer: Its Potency is 16.4 µM (active).

Question: How did the “activity, negative = inhibitor” value turn out when `O=C(NC(=S)Nc1ccccc1N1CCCCC1)c1ccccc1` was run?
Answer: Its value is -14.4%.

Question: `N#Cc1c(Nc2ccccc2)[n+]([O-])c2ccc(Cl)cc2[n+]1[O-]` was tested. Which “activity, negative = inhibitor” value did it give?
Answer: Its value is -4.39% [at 36.9 µM].

Question: How did the Potency turn out when `CCOCCC(=O)Nc1ccc2c(c1)c(=O)n(C)n2C/C=C/c1ccccc1` was run?
Answer: The Potency was 15.8 µM (active).

Question: Which “activity, negative = inhibitor” value does the source give for `CCN(Cc1ccccc1)c1ccc(/C=C(\C#N)c2ccccn2)cc1` here?
Answer: The value was -14.8%.

Question: How did the “activity, negative = inhibitor” value turn out when `CC(C)CC(=O)NC(=S)N(Cc1ccccc1)Cc1ccccc1` was run?
Answer: Its value is -4.37%.

Question: How did the “activity, negative = inhibitor” value turn out when `CS(=O)(=O)Nc1ccc(C2=NN(S(C)(=O)=O)C(c3ccc4nccnc4c3)C2)cc1` (stereo unspecified) was run?
Answer: Its value is 5.25%.

Question: With `CCOC(=O)c1cnc(-n2nc(C)cc2C)nc1NNc1nc(-c2ccccc2)cc(-c2ccccc2)n1` as the molecule, how does the “activity, negative = inhibitor” value read?
Answer: The value was 9.12%.

Question: For `O=C(NCCN1C(=O)S/C(=C\c2ccc(OC(F)F)cc2)C1=O)c1cnccn1`, which Potency is on record?
Answer: The Potency was 7.04 µM (active).

Question: For `Cc1ccc(/C=N/NC(=O)c2cc(-c3ccccc3)nc3ccccc23)o1`, which Potency is on record?
Answer: The Potency was 14 µM (active).

Question: With `CCCCN1C(=O)C2Cc3c([nH]c4ccccc34)CN2C1=S` (stereo unspecified) as the molecule, how does the Potency read?
Answer: Its Potency is 15.8 µM (active).

Question: `O=[N+]([O-])c1ccc(N=Nc2ccc(O)c3ccccc23)cc1` was tested. Which “activity, negative = inhibitor” value did it give?
Answer: Its value is -18.6% [at 36.9 µM].

Question: With `CCN(CC)c1ccc2c(c1)OC(N)=C(C#N)C2c1cccnc1` (stereo unspecified) as the molecule, how does the Potency read?
Answer: Its Potency is 14 µM (active).

Question: Which Potency does the source give for `CCN(CC)c1ccc(/C=C(/C#N)c2nc3ccccc3[nH]2)c(OC(C)C)c1` here?
Answer: The Potency was 0.366 µM (active).

Question: How did the Potency turn out when `N#C/C(=C\c1ccc(N2CCOCC2)o1)C(=O)NC1CCCCC1` was run?
Answer: Its Potency is 14 µM (active).

Question: With `O=C(Nc1nnc(-c2ccc3c(c2)CCCC3)o1)c1c(F)cccc1F` as the molecule, how does the “activity, negative = inhibitor” value read?
Answer: The value was 10.7%.
